Screens from PubChem.
Pf growth 48h: inhibits P. falciparum growth in the first generation, 48 h; P. falciparum luciferase growth in erythrocytes, 48 h; Potency, µM (doses to about 28.7 µM), for inactives: top-dose activity change, negative = inhibition, most hits filed as inhibitors; hit rate 5.9% among 310,000
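Luciferase-expressing parasites in RBCs, 2% Hct / 0.1% parasitemia final; RPMI 1640 + 0.5% Albumax; 37 C, 5% CO2, one generation; luminescence read-out, lower signal = inhibition.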
HCV inhibitor: blocks hepatitis C virus | Huh7.5.1 HCVcc-Cre infection, luciferase reporter, 44 h | Potency, µM (titrated, usually from 41.8 µM), without a hit: at the highest dose activity change, negative = inhibition, usual class: inhibitors | hit rate 3.4% among 340,000 | AID 651820
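Cells (1,000/well) were plated 4 h before compound, then infected with HCVcc-Cre virus (~0.5 moi). After 44 h further culture, infection was read as luciferase luminescence following a 15 min substrate incubation at room temperature.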
AMA1 RON2 block: AMA1-RON2 (P. falciparum) interaction inhibition. Potency, µM (highest dose often 58.2 µM), without a hit: top-dose activity change, negative = inhibition, hits mostly inhibitors. AID 720542. AlphaScreen AMA1-biotinylated RON2 peptide binding. hit rate 0.2% among 360,000;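 note: 0% = vehicle wells and -100% = peptide control; nearly all actives have a fitted effect of over 45% in size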
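AMA1 (3D7) with his tag at 25 nM final met compounds first, then biotinylated RON2 peptide at 25 nM; detection used donor plus acceptor beads, 10 µg/mL apiece, read by AlphaScreen after 30 min at room temperature.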
Pf growth 96h: P. falciparum growth inhibition at 96 hours; P. falciparum luciferase reporter growth, 96 h; Potency, µM (titrated, usually from 28.7 µM), for the others: at the top dose activity change, negative = inhibition, usual class: inhibitors; hit rate 6.9% among 320,000
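Two-generation exposure (96 h) targets delayed-death phenotype. Reporter parasites carrying integrated firefly luciferase, in red cells at 2% hematocrit and 0.05% parasitemia final, kept at 37 C, 5% CO2; luminescence loss indicates inhibition.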
* marks the source's active call; other numbers are inactive results; ? = inconclusive; nt = no result shown; [ ] = dose if it differs, or a comment. Hits are enriched below; roughly 11% of the tested compounds scored in any of these assays. Calls come from the whole dose curve; as a rule, active = well fitted curve in the direction sought with a large enough effect; inconclusive = small, poorly fitted or top-dose-only effect, or another doubt; inactive = no such curve, though single readings can be large; an effect the other way counts as inactive or inconclusive. Unless noted, % is set by controls: 0 for no effect and ±100 for the full control effect; potency is the fitted concentration of half-maximal effect.

SMILES | Pf growth 48h | HCV inhibitor | AMA1 RON2 block | Pf growth 96h
Cc1[nH]n(-c2ccccc2)c(=S)c1C=Nc1cccc([N+](=O)[O-])c1 | 15% | 5% | 8% | 9%
CCC(=O)N1CCc2cc(Br)cc(S(=O)(=O)N3CCCC(C(=O)NC(C)(C)C)C3)c21 (centres undefined) | 1.2µM* | -4% | 0% | ?
COc1ccc(C(C)=O)cc1CSc1nnc(-c2ccc(Cl)cc2)n1-c1ccccc1 | ? | 7.9µM* | -17% | 9.3µM*
Cc1cc(N2CCN(C)CC2)nc2ccc(NC(=S)N3CCC4(CC3)OCCO4)cc12 | 4.1µM* | 25% | -8% | 12µM*
COc1cccc(CNC(=O)C2CCN(c3nnc(N4CCCC4=O)s3)CC2)c1 | 5% | 4% | 7% | ?
CCOC(=O)N1CCN(C(=O)Cc2ccccc2OC)CC1 | 1% | -19% | 9% | ?
COc1ccc(NS(=O)(=O)c2cccs2)cc1S(=O)(=O)N1CCCCC1 | ? | 0% | -10% | 1%
Oc1ccccc1CN1CCCC(N2CCN(c3cccc(C(F)(F)F)c3)CC2)C1 (centres undefined) | 1.5µM* | -19% | -8% | 148%
O=C1N[C@@H](Cc2cn(S(=O)(=O)c3ccc([N+](=O)[O-])cc3)c3ccccc23)C(=O)N[C@H]1Cc1ccccc1 | nt | 0% | -1% | nt
O=S(=O)(c1ccccc1)N(CC1CO1)c1ccccc1 (centres undefined) | -7% | 27% | 6% | 50%
Cc1ccc(-c2nn3c(C)nnc3c3ccccc23)cc1S(=O)(=O)NCc1ccccc1 | ? | ? | 3% | 8.3µM*
Cc1c(Nc2cc(N3CCOCC3)c3nonc3c2[N+](=O)[O-])c(=O)n(-c2ccccc2)n1C | -7% | nt | nt | ?
Cc1nc2c(C(=O)Nc3ccc(N4CCCC(O)C4)cc3)snc2c(=O)[nH]1 (centres undefined) | 1.7µM* | -10% | -7% | ?
CCOC(=O)[C@H]1[C@H]2COc3ccc(Br)cc3[C@H]2N2C(=O)CN(CCc3c[nH]c4ccccc34)C(=O)[C@@]12C | nt | 1% | 0% | nt
Cn1nc(C(=O)NC2CCCc3ccccc32)ccc1=O (centres undefined) | ? | 8% | 8% | 24%
CCc1ccc(CNCc2ccc(OCC(O)CN(C)Cc3ccccc3)cc2)nc1 (centres undefined) | ? | 11µM* | 60% | ?
CCN(CC(=O)Nc1ccc(OC)cc1)CC(=O)Nc1cccc(S(=O)(=O)N2CCOCC2)c1 | nt | nt | 50% | nt
Cc1cc(NC(=O)C2CC(=O)N(c3ccccc3C)C2)no1 (centres undefined) | 16% | ? | -10% | 12µM*
Cn1nc(C(=O)Nc2cccc(S(=O)(=O)N3CCCC3)c2)c2ccccc2c1=O | 8.3µM* | ? | -10% | 9.3µM*
COc1ccc(C(=O)NNC(=O)C2CCN(S(=O)(=O)c3ccc(C)cc3)CC2)cc1 | -25% | 6% | 62% | ?
Cc1cc(NC(=O)COc2coc(CN3CCN(c4ccccc4F)CC3)cc2=O)no1 | ? | -15% | 5% | 9.3µM*
CC(C)CN1CCN(Cc2c[nH]c3ccccc23)CC1CCO (centres undefined) | 9% | -5% | -2% | 9.3µM*
CC(=O)Nc1ccc(S(=O)(=O)Nc2cccc3cccnc23)cc1 | 4% | -22% | 12% | 15%
CC(C)N(Cc1nc(-c2ccc(Cl)cc2)no1)C(=O)C(c1ccccc1)c1ccccc1 | nt | -16% | -9% | 8.3µM*
O=C(O)Cn1c2ccccc2c2n[nH]c(=S)nc21 | -5% | 23% | 88% | 3.7µM*
SMILES | Pf growth 48h | HCV inhibitor | AMA1 RON2 block | Pf growth 96h
CCN1CCN(c2ccc(S(=O)(=O)N3CCCCC3)cc2NC(=O)/C=C/c2cccc(OC)c2OC)CC1 | 0% | ? | -26% | ?
O=S(=O)([N-]c1nc2ccccc2nc1-[n+]1ccc(CCCc2ccccc2)cc1)c1cccs1 | 7.4µM* | -23% | -6% | 5.2µM*
CCN(CC)S(=O)(=O)c1ccc2[nH]cc(C(=O)NCCCN3CCCCC3)c(=O)c2c1 | ? | 31% | -1% | ?
O=C(NCc1ccco1)C1CCN(c2nc3ccccc3n2Cc2ccc(F)cc2)CC1 | nt | -11% | -2% | 10µM*
Cc1ccc(NC(=O)Cn2cc(C(F)(F)F)cc(Cl)c2=O)cc1Cl | 20% | 6% | 54% | 59%
Cc1c(NC(=O)C(C)N(c2ccccc2)S(C)(=O)=O)c(=O)n(-c2ccccc2)n1C (centres undefined) | 30% | -20% | 2% | 14%
O=C(Nc1cccc(NC(=O)c2ccc(Br)o2)n1)c1ccc(Br)o1 | 3% | -6% | ? | 54%
CCN(CC)c1ccc(NC(=O)c2cccc(C)c2)cc1S(=O)(=O)Nc1ccccc1OC | 7.4µM* | -11% | -6% | 2.9µM*
Cc1ccccc1C(=O)c1cccn1CC(=O)NC(C)c1ccc2c(c1)OCCO2 (centres undefined) | -23% | -21% | -26% | -2%
CCn1cc(C(=O)NCc2ccccc2OC)c(=O)c2cc(S(=O)(=O)N(C)C)ccc21 | ? | 14µM* | 0% | 10µM*
CCOCCn1c(CN(Cc2ccccc2)Cc2ccccc2)nc2c1c(=O)n(C)c(=O)n2C | nt | ? | -9% | 1.3µM*
COC(=O)c1ccc(Nc2c([N+](=O)[O-])ccc3nonc23)cc1 | -7% | 38% | 5% | ?
CCOc1ccc(S(=O)(=O)n2cc(-c3ccc(F)cc3)c(N)n2)cc1 | nt | ? | 0% | 9.3µM*
CN1c2ccccc2C(C)(C)C12CC(c1cccc(S(=O)(=O)N3CCCC3)c1)=NO2 (centres undefined) | 10µM* | ? | 2% | ?
COc1ccc(CN(C(=O)CSc2nnc(-c3ccccc3C)o2)c2ccc(F)cc2)cc1 | ? | -6% | -1% | 1%
CC(=O)c1ccc(Nc2cc(C)nc3ccc(C)cc23)cc1 | 3.7µM* | ? | 8% | 4%
CCOC(=O)C(Sc1ncnc2c1sc1nc(N3CCOCC3)c3c(c12)CCCC3)c1ccccc1 (centres undefined) | 1.7µM* | nt | nt | ?
COc1cccc(C(=O)Nc2cc3c(cc2C(C)=O)OCCO3)c1 | 40% | ? | 4% | 10µM*
Cc1ccccc1OCC(=O)OCC(=O)NC1CC1 | -24% | 34% | 2% | -25%
CC(C)(CC(=O)O)CC(=O)Nc1cc(C(F)(F)F)cc(C(F)(F)F)c1 | 4% | 7% | -19% | -4%
O=C(COC(=O)COc1ccccc1)NC1CCCc2ccccc21 (centres undefined) | 10% | -11% | 1% | 17%
C#CC[N+]1(CC#Cc2ccc(C#CC[N+]3(CC#C)CCOCC3)cc2)CCOCC1 | -24% | -11% | 11% | ?
CC(C)NC(=O)c1onc(CSc2ccc(F)cc2)c1C(=O)NC(C)C | 4.7µM* | -21% | 4% | 9.3µM*
Cc1ccc(-c2nnc(N3CCN(c4ccccn4)CC3)c3ccccc23)cc1 | 13µM* | ? | ? | -9%
COc1cc([C@H]2Oc3cc([C@H]4Oc5cc(O)cc(O)c5C(=O)[C@@H]4O)ccc3O[C@@H]2CO)ccc1O | ? | ? | 56% | ?
CC1CCN(S(=O)(=O)c2ccc(NC(=O)CN3CCCC(C)C3)cc2)CC1 (centres undefined) | nt | -21% | 0% | 12µM*
CC1=C(C(=O)OCC2CCCO2)C(c2ccncc2)C2=C(CC(C)(C)CC2=O)N1 (centres undefined) | -12% | 7% | 2% | 0%
CCN(Cc1ccccc1)C(=O)c1ccc(NC(=O)c2ccc(OC)cc2)cc1 | -9% | 13µM* | -9% | -4%
